# From PubChem BioAssay
# ALOX15B inhib = inhibitors of human 15-lipoxygenase 2 (ALOX15B) | purified 15hLO-2, xylenol orange hydroperoxide absorbance | Potency, µM (highest dose often 57.1 µM), for inactives: at the highest dose activity change, negative = inhibition, usual class: inhibitors | 110,000 compounds, 0.56% hits | AID 881; further: on the % scale 0 is the no-effect control and ±100 the full control effect; nearly all actives have a fitted effect of over 60% in size
# Target sequence (O15296 whole entry, looked up): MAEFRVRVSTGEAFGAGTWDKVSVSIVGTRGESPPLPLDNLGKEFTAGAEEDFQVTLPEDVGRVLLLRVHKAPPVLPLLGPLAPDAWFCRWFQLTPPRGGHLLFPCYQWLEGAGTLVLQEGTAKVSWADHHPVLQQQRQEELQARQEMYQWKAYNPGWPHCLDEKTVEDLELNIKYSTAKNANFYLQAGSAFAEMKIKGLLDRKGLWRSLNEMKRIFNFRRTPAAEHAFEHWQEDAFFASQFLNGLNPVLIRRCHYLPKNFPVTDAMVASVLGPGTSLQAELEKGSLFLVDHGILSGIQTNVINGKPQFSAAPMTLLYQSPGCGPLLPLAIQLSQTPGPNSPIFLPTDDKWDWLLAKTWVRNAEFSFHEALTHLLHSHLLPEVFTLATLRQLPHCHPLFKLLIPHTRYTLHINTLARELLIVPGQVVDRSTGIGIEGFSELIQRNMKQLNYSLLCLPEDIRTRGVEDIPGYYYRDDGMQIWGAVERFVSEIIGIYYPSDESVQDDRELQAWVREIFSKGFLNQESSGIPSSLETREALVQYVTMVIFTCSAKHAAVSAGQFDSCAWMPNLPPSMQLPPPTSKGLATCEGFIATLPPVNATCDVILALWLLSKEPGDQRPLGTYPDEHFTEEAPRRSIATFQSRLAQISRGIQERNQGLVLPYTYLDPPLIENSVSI
#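 Enzyme 50 nM, AA 45 uM, 25 mM Hepes pH 7.5 + 0.01% Triton X-100; cpd preinc 15 min RT, rxn 90 min RT; stop/detect with 200 uM XO + 300 uM Fe(II) in 50 mM H2SO4, 30 min; A573/A405.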
# ALOX15 inhib = inhibitors of human 15-lipoxygenase (ALOX15); AID 887; 74,000 compounds, 1.4% hits; Potency, µM (top dose mostly 57.1 µM), for inactives: at the highest dose activity change, negative = inhibition, actives largely listed as inhibitors; purified 15hLO-1, xylenol orange hydroperoxide absorbance; further: on the % scale 0 is the no-effect control and ±100 the full control effect; nearly all actives have a fitted effect of over 55% in size
#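 Purified human 15hLO-1 (40 nM final) in 25 mM Hepes pH 7.5, 0.01% Triton X-100 was preincubated with compound 15 min at room temperature, then reacted 6 min with 50 uM arachidonic acid; hydroperoxide detected by Fe-XO, 573/405 nm absorbance ratio.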
# CRE-bla Fsk = modulators of forskolin-stimulated CRE signaling in CHO cells | 71,000 compounds, 2.5% hits | CHO CRE-bla reporter (cAMP response element driving beta-lactamase), forskolin EC10, beta-lactamase ratio | Potency, µM (highest dose often 38.2 µM), without a hit: top-dose activity change, negative = inhibition, usual class: activators; active means well fitted activation curve with a large enough effect in the signal ratio, with a control signal flat, not every such curve was filed as active; inconclusive means small, poorly fitted or top-dose-only effect, or effect the other way, or a change in a side signal; the % refers to the signal ratio; further: % of control where 0% means no effect
#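 The 460nm/530nm emission ratio after CCF4 loading defined %Activity, from which AC50 values were obtained. CRE-bla CHO cells received compound dilution series together with an EC10 level of NKH 477 for 3 hours at 37 degrees Celsius.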
# ERK AVP block = inhibitors of vasopressin-stimulated ERK signaling pathway; HEK293-V1b, vasopressin-stimulated pERK AlphaScreen; Potency, µM (top dose mostly 57.5 µM), without a hit: top-dose activity, negative = inhibition, usual class: inhibitors; 72,000 compounds, 0.99% hits; further: on the % scale 0 is the no-effect control and ±100 the full control effect; nearly all actives have a fitted effect of over 55% in size
#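 HEK293 cells stably expressing V1b receptor, seeded overnight in 1% FBS, were treated with compounds for 30 min at 37C, then stimulated 5 min with 25 nM vasopressin; phospho-ERK read by AlphaScreen SureFire after lysis.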
# Starred values were filed as active, the others as inactive; ? = inconclusive; / = no result shown; [ ] = another dose, or the depositor's remark. Compounds with a hit are over-represented: about 3.2% of the library has one in this group of screens. Unless noted, the call rests on the fitted dose curve; in most records, active means well fitted inhibition curve with a large enough effect; inconclusive means small, poorly fitted or top-dose-only effect; inactive means no such curve, though single readings can be large or run the other way. Potency means the concentration at half of the fitted maximal effect.
SMILES,ALOX15B inhib,ALOX15 inhib,CRE-bla Fsk,ERK AVP block
C[C@@H](O)CNC(C)(C)CC(=O)N[C@@H]1CCc2ccccc2N(Cc2ccc(-c3ccccc3-c3nn[nH]n3)cc2)C1=O,-11%[0.0915 µM],/,/,/
Cc1cc(C)n(-c2nc(SCCN(C)C)c3c4c(sc3n2)CCCC4)n1,81%,/,/,/
CCCCc1ccc(/C=C2\C(=O)c3ccccc3C(O)=C2C(=O)OCC)cc1,10µM*,/,/,/
CN(CCNC(=O)c1cc2c(=O)n(C)c3ccccc3c2n1C)Cc1ccccc1,26%,-6%,?,8%
CN(C(=O)c1c(O)c2ccccc2n(C)c1=O)c1ccccc1,10%,-18%[25.6 µM],-3%,0%
CO[C@H]1COC(=O)[C@H](C)COC(=O)[C@H](C)NC(=O)C/C=C\[C@H]1C,/,6%[11.4 µM],/,2%[11.5 µM]
Cc1nn(-c2ccccc2)c2sc(C(=O)NNC(=O)COc3ccccc3)cc12,-24%,/,/,/
Cc1ccc2nc(CSc3nnc(-c4ccco4)n3-c3ccccc3)cc(=O)n2c1,/,-5%,5µM*,20%
OCCSc1nc(-c2cccnc2)nc2ccccc12,-2%,7%,6.3µM*,?
CC(=O)c1ccc(NC(=O)c2cc3nc4c(c(C(F)(F)F)n3n2)CCCC4)cc1,-24%,/,/,/
CC(=O)OCC(=O)[C@]1(O)C(OC(C)=O)CC2C3CCC4=CC(=O)C=C[C@@]4(C)[C@]3(F)C(O)C[C@]21C (some centres not stated),2%,1%,/,-10%
COCCSc1ccccc1C(=O)Nc1nccs1,?,-10%,-3%,-14%
COc1cccc(-c2nc(NCc3cccs3)c3ccccc3n2)c1,7%,1%,?,32µM*
Cn1cccc1C(=O)N1CCC2(CC1)CN(C(=O)Nc1cccc(C#N)c1)C2,-7%,13%,-7%,-11%
CCn1nc(C(=O)OCC(=O)c2c[nH]c3ccccc23)c2ccccc2c1=O,-5%,?,4µM*,?
CC(C)=NO[C@@H](C)CN1CCCCc2nc(C)c(C)cc21,/,8%[11.4 µM],/,9%[11.5 µM]
O=C(COC(=O)c1cccc(S(=O)(=O)N2CCN(c3ccccc3)CC2)c1)NCc1ccco1,-1%,25µM*,-16%,20%
CCCC(=O)c1ccc(N2CCN(C(=O)c3ccccc3Br)CC2)c(F)c1,-2%,-25%,?,25µM*
Cc1cccn2c(=O)c3cc(C#N)c(=NC(=O)c4ccccc4)n(Cc4ccco4)c3nc12,/,-27%,/,/
CCNc1ncc2nc(-c3cccc(C#N)c3)c(=O)n(CCC#N)c2n1,3%,-9%,2.5µM*,-24%
Cc1ccc(-c2nn(C)c(=O)c3ccccc23)cc1S(=O)(=O)N1CCCC1,-5%,1%,3.2µM*,/
COc1ccc(C(=O)N2CCC[C@@]3(CCN(Cc4nccs4)C3)C2)cc1,10%,2%,-10%,8%
CS(=O)(=O)N1CCC[C@@]2(CCN(c3ccccc3)C2)C1,-13%,-12%,-6%,-5%
O=C(O)CCc1ccc(-c2ccc(Br)cc2)n1Cc1ccco1,-9%,16µM*,-25%,-13%
Cn1nc(-c2ccc(OCC(=O)Nc3cccnc3)cc2)c2ccccc2c1=O,0%,-3%,?,32µM*
SMILES,ALOX15B inhib,ALOX15 inhib,CRE-bla Fsk,ERK AVP block
CN(C)c1ccc(N/C=C/C(=O)C(C)(C)C)cc1,25µM*,/,/,/
CCNc1ncc2nc(-c3ccc(Cl)cc3)c(=O)n(CCC#N)c2n1,-5%,-2%,2µM*,-4%
Cc1c(C(C)(C)C)c(C=S)n2ccccc12,16µM*,/,/,/
CCOC(=O)c1[nH]c(COC(=O)c2ccccc2NC(=O)c2ccco2)c(C(=O)OCC)c1C,4%,2%,?,?
C[N+]1(CCC(=O)c2ccco2)CC2CCC(CC2)C1 (configuration not stated),-6%[11.4 µM],6%[11.4 µM],3%[7.6 µM],-6%[11.5 µM]
CC(=O)N1CCN(c2ccc(NCc3ccc4c(c3)OCO4)cc2)CC1,13µM*,?,?,-18%
CC(C)=NOC[C@@H](C)[C@H](OCc1ccccc1)C(C)C,/,11%[11.4 µM],/,26%[11.5 µM]
CNS(=O)(=O)c1ccc(OC)c(-c2nnc3c4ccccc4c(C)nn23)c1,-2%,/,/,/
O=C(O)[C@@H]1[C@H](C(=O)O)[C@H]2C(=O)C=C[C@H]1N2Cc1ccccc1,-4%[11.4 µM],5%[11.4 µM],?,4%[11.5 µM]
COc1ccc(N2Cc3cccc(C(=O)NC(C)CCc4ccco4)c3C2=O)cc1 (configuration not stated),-28%,20µM*,12%,-17%
CC(C)CCN1CCc2nc(-c3ccccc3)c3c(c2C1)COC(C)C3 (configuration not stated),/,0%[11.4 µM],/,7%[11.5 µM]
COCCn1c(SC(C)C(=O)Nc2ccc3c(c2)OCCO3)nc2ccccc2c1=O (configuration not stated),2%,0%,13µM*,-6%
Cc1cccc([C@@H]2CN(C)CCc3c2cc(O)c(O)c3Cl)c1,-2%,-26%[25.6 µM],?,-8%
Cc1nc2cnc(N(C)C)nc2n(CCc2ccccc2)c1=O,22%,-7%,7.9µM*,?
CNc1ccnc(-c2cccc(NS(C)(=O)=O)c2)n1,-8%,35%,?,10%
CCC(O)OC(O)CC (configuration not stated),3%,0%,-12%,-15%
Cc1nc2ccc(-c3nc4ccccc4o3)cc2[nH]1,28%,/,/,/
CCOCCCNC(=O)c1cc2c(=O)n3cccc(C)c3nc2n1C,-6%,-4%,0.25µM*,/
O[C@H](C[C@@H]1CCCCN1)c1ccc2c(c1)oc1ccccc12,9%[11.4 µM],8%[11.4 µM],22%[7.6 µM],-9%[11.5 µM]
Cc1ccccc1-c1cncnc1NCc1cccs1,30%,-5%,2%,25µM*
c1ccc(-c2nc(-n3ccnc3)nc(-n3ccnc3)n2)cc1,-10%[11.4 µM],13%,1.3µM*,16%
CCOC(=O)c1cc2c(=O)n3ccccc3nc2n(CCCOC)c1=NC(=O)C(C)(C)C,?,-1%,?,0%
COC(=O)c1sc2nc(N3CCCCC3)c3c(c2c1N)CCCC3,12%,/,/,/
CC(=O)OCC1OC(C#Cc2ccc(Cl)cc2)C=CC1OC(C)=O (configuration not stated),/,-14%[11.4 µM],/,6%[11.5 µM]
